Several values for one entry are separate records, joined by “and”; a condition that tells them apart may be missing. Identical values can stand only once. Records with an inconclusive call do not appear. A structure can be active in one record and inactive in another. Activity calls are given as the source filed them. Unless noted, calls come from the whole dose curve; as a rule, active = well fitted curve in the direction sought with a large enough effect in the repeat runs; inconclusive = weak or mixed curves; inactive = no such curve, though single readings can be large; an effect the other way counts as inactive or inconclusive.

The source of these data is PubChem BioAssay (Tox21).

Experiment [1] in a line: Caspase-3/7 induction in HepG2 cells by small molecules, qHTS assay (AID 1346978). Note: nearly all actives have a fitted effect of over 15% in size. The essentials: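 Caspase-3/7 induction was measured by Caspase-Glo 3/7 luminescence (30 min, room temperature) after a 17 hr compound exposure of wild-type HepG2 cells seeded at 2,000 per well and pre-incubated 5 hr.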
On the technique in general: In qHTS, concentration-response curves come from the screen itself.

The nature of experiment [2]: Caspase-3/7 induction in CHO-K1 cells by small molecules, qHTS assay (AID 1346980). Note: nearly all actives have a fitted effect of over 15% in size. In outline: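 Luminescent Caspase-Glo 3/7 read (30min, room temperature) quantified apoptosis induction. Cells were wild-type CHO-K1, treated with compound for 17hr at 37 C and 5% CO2.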
Experiment [3] in a line: Caspase-3/7 induction in HepG2 cells by small molecules, qHTS cell viability counter screen (AID 1346981). Note: series mostly up to about 92 µM; nearly all actives have a fitted effect of over 30% in size. In outline:
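HepG2, WT, 2,000 cells/well; 5 hr pre-incubation 37 C/5% CO2; compound pin-transferred from DMSO; 16 hr exposure; CellTiter-Fluor, 1 hr; fluorescence read.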

Experiment [4] deals with Nuclear receptor subfamily 1 group I member 2 (Homo sapiens) (UniProt O75469). The experiment is described as follows: Human pregnane X receptor (PXR) small molecule agonists, qHTS assay (AID 1346982). Note: nearly all actives have a fitted effect of over 35% in size. Note: potency is the fitted concentration of half-maximal effect. In outline:
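Luciferase signal from ONE-Glo (30 min, room temperature) measured activation of hPXR-driven CYP3A4 reporter expression in PXR-Luc HepG2 cells treated with compounds for 24 hr at 37 C.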

The target of experiment [5] is Acetylcholinesterase (Homo sapiens) (UniProt P22303). Briefly: Acetylcholinesterase (AChE) small molecule antagonists: enzyme-based qHTS assay (AID 1347397; calls by dose curve; note: nearly all actives have a fitted effect of over 55% in size; note: potency is the fitted concentration of half-maximal effect). Particulars: Potency: AChE enzyme activity inhibition. The essentials: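 Absorbance-based detection of thiocholine with DTNB served as the read-out. Recombinant human AChE was exposed to compound for 30 min at RT before a 10 min RT incubation with acetylthiocholine.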

Experiment [6] has the same target. The experiment is described as follows: Acetylcholinesterase (AChE) small molecule antagonists: fluorescence cell-based qHTS assay (AID 1347398; calls by dose curve; note: nearly all actives have a fitted effect of over 50% in size; note: potency is the fitted concentration of half-maximal effect). The conditions noted are these: Potency: AChE activity. In outline: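 Fluorimetric cell-based assay: intact SH-SY5Y cells, 30 min compound preincubation at 37 C, acetylthiocholine substrate with thiol probe Thiolite Green, 40 min RT development, fluorescence 490/520 nm.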

Experiment [7] has the same target. The experiment is described as follows: Acetylcholinesterase (AChE) small molecule antagonists: enzyme-based qHTS assay with human liver microsomes (AID 1347399; calls by dose curve; note: nearly all actives have a fitted effect of over 60% in size; note: potency is the fitted concentration of half-maximal effect). The conditions noted are these: Potency: qHTS inhibition. In outline: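 Recombinant human AChE (50 mU/mL in the enzyme mix) and human liver microsomes (0.25 mg/mL final) were preincubated with compound and NADPH (0.25 mg/mL final) for 30 min at 37 C. Acetylthiocholine/DTNB was then added; thiocholine was read colorimetrically after 10 min at room temperature.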

In experiment [8] the target is Cytochrome P450 2D6 (Homo sapiens) (UniProt P10635). Briefly: Cytochrome P450 Family 2 Subfamily D Member 6 (CYP2D6) small molecule antagonists: luciferase reporter qHTS assay (AID 1671196). Note: nearly all actives have a fitted effect of over 50% in size. Note: potency is the fitted concentration of half-maximal effect. The essentials: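 Read-out is luminescence from luciferin formed by CYP2D6 turnover of a proluciferin substrate, recorded as relative luminescence units. Reactions ran 1 h at room temperature after NADPH regeneration solution was added.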

The target of experiment [9] is Cytochrome P450 2C19 (Homo sapiens) (UniProt P33261). The experiment is described as follows: Cytochrome P450 Family 2 Subfamily C Member 19 (CYP2C19) small molecule antagonists: luciferase reporter qHTS assay (AID 1671197). Note: nearly all actives have a fitted effect of over 65% in size. Note: potency is the fitted concentration of half-maximal effect. The essentials:
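Quantitative high-throughput screen of the Tox21 library using CYP2C19 with proluciferin substrate. Reaction: NADPH regeneration, 37C, 1 h, after 10 min compound preincubation at room temperature. Readout: luminescence.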
(In general: A reporter such as luciferase makes a cellular process visible.)

The target of experiment [10] is Cytochrome P450 2C9 (Homo sapiens) (UniProt P11712). The experiment is described as follows: Cytochrome P450 Family 2 Subfamily C Member 9 (CYP2C9) small molecule antagonists: luciferase reporter qHTS assay (AID 1671198). Note: nearly all actives have a fitted effect of over 50% in size. Note: potency is the fitted concentration of half-maximal effect. The essentials:
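Enzyme-substrate mix preincubated with compound 10 min at room temperature; reaction started with NADPH regeneration solution, 1 h 37C. Luminescent luciferin product read after 20 min detection reagent.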

The target of experiment [11] is Cytochrome P450 1A2 (Homo sapiens) (UniProt P05177). Briefly: Cytochrome P450 Family 1 Subfamily A Member 2 (CYP1A2) small molecule antagonists: luciferase reporter qHTS assay (AID 1671199). Note: nearly all actives have a fitted effect of over 50% in size. Note: potency is the fitted concentration of half-maximal effect. The essentials: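 P450-Glo CYP1A2, 1536-well qHTS: enzyme/proluciferin substrate + cpd (DMSO), 10 min RT; NADPH regen, 1 h RT; detection reagent, 20 min; luminescence, RLU.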

For experiment [12], the target named is Voltage-gated inwardly rectifying potassium channel KCNH2 (Homo sapiens) (UniProt Q12809). The experiment is described as follows: Human Ether-a-go-go-Related Gene (hERG) channel small molecule antagonists: fluorescence cell-based qHTS assay (AID 1671200). Note: nearly all actives have a fitted effect of over 50% in size. Note: potency is the fitted concentration of half-maximal effect. In outline: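 Channel function was assessed by thallium flux. Cells seeded the previous day and kept at 37 C took up FluxOR II dye over 1 h in the dark at room temperature, then sat another 10 min before stimulation.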

Experiment [13] deals with Cytochrome P450 3A4 (Homo sapiens) (UniProt P08684). Briefly: Cytochrome P450 Family 3 Subfamily A Member 4 (CYP3A4) small molecule antagonists: luciferase reporter qHTS assay (AID 1671201). In outline:
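Compounds in DMSO were pin-transferred onto CYP3A4 enzyme-substrate mix and held 10 min at room temperature. NADPH regenerating solution started the reaction for 1 h; luciferin detection reagent stopped it, and luminescence was read after 20 min.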

The target of experiment [14] is Acetylcholinesterase (Homo sapiens) (UniProt P22303). The experiment is described as follows: Acetylcholinesterase (AChE) small molecule antagonists: colormetric cell-based qHTS assay (AID 1347395; calls by dose curve; note: nearly all actives have a fitted effect of over 30% in size). The essentials:
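Colorimetric read-out: DTNB detects thiocholine released when cellular AChE in SH-SY5Y cells hydrolyses acetylthiocholine. Cells attached overnight, received compound for 30 min at 37 C, then substrate mix for 90 min at 37 C.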

Experiment [15] in a line: Caspase-3/7 induction in CHO-K1 cells by small molecules, qHTS cell viability counter screen (AID 1346979). Note: nearly all actives have a fitted effect of over 35% in size. In outline: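 Cells (CHO-K1, wild type) are plated at 1,500 per well and incubated 5hr. Test compounds in DMSO are then pinned in, followed by 16hr at 37C and 5% CO2. Viability is read by CellTiter-Fluor fluorescence after 1hr.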
For experiment [16], the target named is Nuclear receptor subfamily 1 group I member 2 (Rattus norvegicus) (UniProt Q9R1A7). The experiment is described as follows: Rat pregnane X receptor (rPXR) activation by small molecules, qHTS assay (AID 1346983). Note: nearly all actives have a fitted effect of over 20% in size. The conditions noted are these: rPXR luciferase reporter cells, One-Glo luminescence, 24 h; stronger effect = higher value. The essentials:
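Luminescent readout (One-Glo luciferase, 30 min room temperature) followed 24 hr compound treatment at 37 C of rPXR cells plated 2,000 per well and preincubated 5hr; qHTS format with compounds delivered in DMSO.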
% is set by controls: 0 for no effect and ±100 for the full control effect.

Chain of Voltage-gated inwardly rectifying potassium channel KCNH2 (Homo sapiens) (Q12809 whole entry, looked up): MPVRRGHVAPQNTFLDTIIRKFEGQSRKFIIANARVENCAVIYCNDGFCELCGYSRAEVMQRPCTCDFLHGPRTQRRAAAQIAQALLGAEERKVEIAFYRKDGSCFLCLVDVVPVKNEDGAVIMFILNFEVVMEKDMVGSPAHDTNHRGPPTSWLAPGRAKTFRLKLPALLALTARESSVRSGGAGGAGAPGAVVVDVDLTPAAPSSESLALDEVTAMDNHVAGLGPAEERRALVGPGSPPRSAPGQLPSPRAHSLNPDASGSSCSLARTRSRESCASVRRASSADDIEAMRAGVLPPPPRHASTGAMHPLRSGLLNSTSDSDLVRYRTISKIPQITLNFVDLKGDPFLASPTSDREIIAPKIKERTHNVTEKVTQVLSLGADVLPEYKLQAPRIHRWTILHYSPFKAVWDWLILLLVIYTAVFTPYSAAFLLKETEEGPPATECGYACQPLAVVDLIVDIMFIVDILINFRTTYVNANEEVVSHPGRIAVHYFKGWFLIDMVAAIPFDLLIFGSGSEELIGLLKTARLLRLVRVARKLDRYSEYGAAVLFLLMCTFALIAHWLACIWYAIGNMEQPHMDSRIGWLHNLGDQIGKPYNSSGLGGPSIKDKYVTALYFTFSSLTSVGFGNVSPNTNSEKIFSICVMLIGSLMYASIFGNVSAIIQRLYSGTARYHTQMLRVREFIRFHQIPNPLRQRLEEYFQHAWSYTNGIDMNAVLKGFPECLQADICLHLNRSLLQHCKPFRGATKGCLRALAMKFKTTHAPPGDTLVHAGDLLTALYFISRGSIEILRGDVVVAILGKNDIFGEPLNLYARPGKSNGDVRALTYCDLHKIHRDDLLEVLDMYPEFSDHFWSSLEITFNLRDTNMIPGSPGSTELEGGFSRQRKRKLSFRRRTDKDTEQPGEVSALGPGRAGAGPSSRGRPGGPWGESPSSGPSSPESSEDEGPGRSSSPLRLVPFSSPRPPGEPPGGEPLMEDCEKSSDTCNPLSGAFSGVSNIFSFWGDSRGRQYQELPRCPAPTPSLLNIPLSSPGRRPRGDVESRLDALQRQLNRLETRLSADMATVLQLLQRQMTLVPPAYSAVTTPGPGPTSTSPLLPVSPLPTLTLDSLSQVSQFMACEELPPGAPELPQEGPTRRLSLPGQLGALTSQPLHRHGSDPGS
Chain of Cytochrome P450 1A2 (Homo sapiens) (P05177 whole entry, looked up): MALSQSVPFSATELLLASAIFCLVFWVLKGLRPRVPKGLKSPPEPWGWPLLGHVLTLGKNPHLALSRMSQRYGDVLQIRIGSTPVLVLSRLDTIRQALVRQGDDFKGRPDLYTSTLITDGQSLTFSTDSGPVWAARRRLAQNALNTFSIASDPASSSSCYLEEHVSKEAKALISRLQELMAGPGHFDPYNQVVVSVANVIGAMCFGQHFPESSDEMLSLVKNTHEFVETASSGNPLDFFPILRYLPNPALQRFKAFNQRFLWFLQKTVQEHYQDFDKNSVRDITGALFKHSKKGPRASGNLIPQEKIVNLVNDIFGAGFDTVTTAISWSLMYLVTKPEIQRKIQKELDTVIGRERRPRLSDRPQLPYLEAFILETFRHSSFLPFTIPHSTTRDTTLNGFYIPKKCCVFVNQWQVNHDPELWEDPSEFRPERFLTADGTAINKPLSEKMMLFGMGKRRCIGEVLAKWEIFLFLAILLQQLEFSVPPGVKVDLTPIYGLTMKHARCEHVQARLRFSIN
Chain of Cytochrome P450 2C9 (Homo sapiens) (P11712 whole entry, looked up): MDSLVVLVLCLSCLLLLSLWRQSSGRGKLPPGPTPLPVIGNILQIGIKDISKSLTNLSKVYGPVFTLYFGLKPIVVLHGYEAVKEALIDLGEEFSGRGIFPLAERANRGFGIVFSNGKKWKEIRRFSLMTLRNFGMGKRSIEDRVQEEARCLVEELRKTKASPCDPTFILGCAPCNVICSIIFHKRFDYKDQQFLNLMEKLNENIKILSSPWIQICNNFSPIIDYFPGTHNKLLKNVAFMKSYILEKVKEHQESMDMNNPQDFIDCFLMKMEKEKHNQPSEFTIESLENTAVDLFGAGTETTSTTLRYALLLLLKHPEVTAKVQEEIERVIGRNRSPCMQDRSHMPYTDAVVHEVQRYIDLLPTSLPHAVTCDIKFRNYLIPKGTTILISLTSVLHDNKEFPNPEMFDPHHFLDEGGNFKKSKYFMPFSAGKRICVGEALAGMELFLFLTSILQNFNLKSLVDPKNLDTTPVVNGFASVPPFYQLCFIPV
Chain of Acetylcholinesterase (Homo sapiens) (P22303 whole entry, looked up): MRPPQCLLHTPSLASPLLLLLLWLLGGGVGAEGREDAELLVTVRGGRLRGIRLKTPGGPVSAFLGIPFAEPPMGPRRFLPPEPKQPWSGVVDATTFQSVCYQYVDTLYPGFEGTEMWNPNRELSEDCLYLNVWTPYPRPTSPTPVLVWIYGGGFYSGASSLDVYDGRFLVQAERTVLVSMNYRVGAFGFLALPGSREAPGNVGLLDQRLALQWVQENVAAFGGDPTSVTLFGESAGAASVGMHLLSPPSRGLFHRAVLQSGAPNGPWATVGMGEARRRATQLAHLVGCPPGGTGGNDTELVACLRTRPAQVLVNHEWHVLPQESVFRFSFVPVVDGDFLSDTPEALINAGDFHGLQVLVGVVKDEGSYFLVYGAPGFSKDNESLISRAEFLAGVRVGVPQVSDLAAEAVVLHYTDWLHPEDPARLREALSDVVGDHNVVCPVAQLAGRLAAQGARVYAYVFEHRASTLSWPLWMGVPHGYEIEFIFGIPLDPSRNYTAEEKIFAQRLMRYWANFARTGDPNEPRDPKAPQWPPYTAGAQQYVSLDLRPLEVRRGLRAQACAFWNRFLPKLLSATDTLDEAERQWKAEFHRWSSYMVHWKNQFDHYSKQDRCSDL
Chain of Cytochrome P450 2D6 (Homo sapiens) (P10635 whole entry, looked up): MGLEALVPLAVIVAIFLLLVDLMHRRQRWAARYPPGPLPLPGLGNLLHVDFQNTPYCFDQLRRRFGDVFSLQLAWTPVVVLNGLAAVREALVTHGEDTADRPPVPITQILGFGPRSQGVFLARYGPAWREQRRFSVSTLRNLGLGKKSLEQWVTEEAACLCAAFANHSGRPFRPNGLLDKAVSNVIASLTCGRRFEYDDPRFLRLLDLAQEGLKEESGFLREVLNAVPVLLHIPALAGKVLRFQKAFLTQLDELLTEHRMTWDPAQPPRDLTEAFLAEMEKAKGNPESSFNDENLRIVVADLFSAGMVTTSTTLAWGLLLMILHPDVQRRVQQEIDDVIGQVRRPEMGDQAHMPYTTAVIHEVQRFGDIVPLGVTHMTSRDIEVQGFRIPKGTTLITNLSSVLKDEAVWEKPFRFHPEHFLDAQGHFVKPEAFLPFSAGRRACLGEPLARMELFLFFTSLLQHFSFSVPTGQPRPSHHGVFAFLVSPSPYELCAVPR
Chain of Nuclear receptor subfamily 1 group I member 2 (Homo sapiens) (O75469 whole entry, looked up): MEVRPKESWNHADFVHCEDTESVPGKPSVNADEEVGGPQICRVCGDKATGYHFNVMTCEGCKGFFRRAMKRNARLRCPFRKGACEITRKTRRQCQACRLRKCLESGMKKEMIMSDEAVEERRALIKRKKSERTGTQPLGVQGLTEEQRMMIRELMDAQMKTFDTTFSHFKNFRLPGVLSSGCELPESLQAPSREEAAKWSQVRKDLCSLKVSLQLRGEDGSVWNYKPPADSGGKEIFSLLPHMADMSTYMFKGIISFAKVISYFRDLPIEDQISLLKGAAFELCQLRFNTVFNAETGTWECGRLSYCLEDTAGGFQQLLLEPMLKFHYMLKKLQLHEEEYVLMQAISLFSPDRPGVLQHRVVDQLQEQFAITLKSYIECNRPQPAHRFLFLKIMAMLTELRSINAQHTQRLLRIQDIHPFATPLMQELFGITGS
Chain of Cytochrome P450 3A4 (Homo sapiens) (P08684 whole entry, looked up): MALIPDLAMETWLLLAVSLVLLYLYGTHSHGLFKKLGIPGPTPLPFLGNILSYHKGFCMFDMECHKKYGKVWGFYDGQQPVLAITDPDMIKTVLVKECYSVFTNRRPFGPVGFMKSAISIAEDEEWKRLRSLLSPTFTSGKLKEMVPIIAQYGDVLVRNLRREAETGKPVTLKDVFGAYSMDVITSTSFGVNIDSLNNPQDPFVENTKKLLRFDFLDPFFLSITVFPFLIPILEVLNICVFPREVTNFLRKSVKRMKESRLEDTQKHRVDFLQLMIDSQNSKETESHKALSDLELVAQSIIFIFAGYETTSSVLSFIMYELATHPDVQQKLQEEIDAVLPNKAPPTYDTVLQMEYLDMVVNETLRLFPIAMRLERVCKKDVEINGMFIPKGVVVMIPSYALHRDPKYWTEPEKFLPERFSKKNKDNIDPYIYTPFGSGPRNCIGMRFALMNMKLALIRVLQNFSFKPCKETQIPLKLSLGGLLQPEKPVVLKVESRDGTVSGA
Chain of Cytochrome P450 2C19 (Homo sapiens) (P33261 whole entry, looked up): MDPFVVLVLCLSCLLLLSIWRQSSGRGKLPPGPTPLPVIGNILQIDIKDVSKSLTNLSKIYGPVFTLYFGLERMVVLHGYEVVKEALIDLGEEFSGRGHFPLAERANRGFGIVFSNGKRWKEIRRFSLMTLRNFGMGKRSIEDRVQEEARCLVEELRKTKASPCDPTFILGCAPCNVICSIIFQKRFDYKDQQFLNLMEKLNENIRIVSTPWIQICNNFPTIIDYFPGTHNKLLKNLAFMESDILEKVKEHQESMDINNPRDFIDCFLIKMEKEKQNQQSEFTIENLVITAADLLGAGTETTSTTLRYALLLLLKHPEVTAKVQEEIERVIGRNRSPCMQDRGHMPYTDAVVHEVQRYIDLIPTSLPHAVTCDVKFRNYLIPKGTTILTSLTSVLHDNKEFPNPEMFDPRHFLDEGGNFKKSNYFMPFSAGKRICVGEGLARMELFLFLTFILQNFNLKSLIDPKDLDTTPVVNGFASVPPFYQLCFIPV

Turning to `CCOP(=S)(OCC)O/N=C(\C#N)c1ccccc1`, the Potency entry in experiment [1], in experiment [2], in experiment [3] and in experiment [12] was “inactive” each time. Further, the Potency in experiment [4] is 30.6 µM (active); in experiment [5] it was 56.4 µM (active); in experiment [6] it was 39.9 µM (active); in experiment [7], 1.78 µM (active) and 1.55 µM (active); in [8], 35.6 µM (active); in experiment [9], 224 nM (active) and 347 nM (active). For the same molecule, the Potency is 2 µM (active) and 2.19 µM (active) in experiment [10]; 1.42 µM (active) and 1.23 µM (active) in [11].
As for `CCOC(=O)C(C)OC(=O)c1cc(Oc2ccc(C(F)(F)F)cc2Cl)ccc1[N+](=O)[O-]` (stereo unspecified), the Potency entry in [1], in experiment [2], in experiment [3], in [5], in experiment [6] and in experiment [7] was “inactive” in each case. For the same molecule, the Potency entry in experiment [11], in experiment [12] and in experiment [13] was “inactive” throughout. For the same molecule, the Potency in [4] is 30.5 µM (active); in experiment [9], 6.3 µM (active) and 6.33 µM (active); in experiment [10], 7.06 µM (active) and 7.1 µM (active).
On to `N#Cc1cc(Br)c(O)c(Br)c1`, for which the Potency result in experiment [1], in [2], in experiment [3], in experiment [14], in [5] and in experiment [6] was “inactive” in each case. In addition, the Potency entry in [7], in experiment [8], in experiment [9], in [11] and in [12] was “inactive” throughout. The Potency is 68.5 µM (active) and inactive in experiment [4]; 20 µM (active) and 15.3 µM (active) in experiment [10].
Consider `O=C1C=CC(=O)C=C1`, for which the Potency entry in experiment [1], in experiment [2], in experiment [3], in experiment [4], in experiment [14] and in [5] was “inactive” throughout. Moreover, the Potency result in experiment [6], in [7], in [8], in experiment [9], in [10] and in experiment [12] was “inactive” throughout. Besides, the Potency entry in experiment [13] was “inactive”. Also, in experiment [11], the Potency was 40.1 µM (active).
For the molecule `O=[N+]([O-])c1c(Cl)c(Cl)c(Cl)c(Cl)c1Cl`, the Potency result in experiment [15], in experiment [2], in experiment [3], in experiment [4], in experiment [5] and in experiment [7] was “inactive” throughout. For the same molecule, the Potency result in experiment [9], in experiment [10], in experiment [12] and in experiment [13] was “inactive” each time. The Potency in [8] is 31.6 µM (active) and inactive; in experiment [11], 8.9 µM (active) and 1.59 µM (active).
Regarding `N#CC(Br)Br`, the Potency entry in [15], in [2], in experiment [3], in experiment [4], in experiment [14] and in experiment [5] was “inactive” each time. Also, the Potency result in experiment [6], in [7], in experiment [9], in experiment [10], in [11] and in experiment [12] was “inactive” each time. Also, the Potency entry in [13] is “inactive”. For the same molecule, in experiment [8], the Potency was 31.5 µM (active) and inactive.
In the case of `C[C@]12CCC(=O)C[C@@H]1CC[C@@H]1[C@@H]2CC[C@]2(C)[C@@H](O)CC[C@@H]12`, the Potency result in experiment [2] and in experiment [3] was “inactive” in each case. Also, the max activation in experiment [16] is -5.43% (inactive). In experiment [12], the Potency is 21.6 µM (active).
